According to PubChem BioAssay (NCATS):
Inconclusive results are not listed. Where a call stands in place of a potency, no number is given. Active and inactive are the calls of the source. The call rests on the fitted dose curve; in most records, active means well fitted cell-killing curve with a large enough effect; inconclusive means small, poorly fitted or top-dose-only effect, or effect the other way; inactive means flat fitted curve, though single readings scatter.

How the values were obtained:
Assay in all cases: Primary qHTS to identify gynecologic anti-cancer compounds using libraries of approved drugs and bioactive compounds (AID 1345084); further: nearly all actives have a fitted effect of over 55% in size
CASKI = conditions: Gynecologic cancer cell panel viability, ATPlite luminescence, 48 h; series mostly up to 57.5 µM
Method in brief: (§1)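 48 h compound exposure at 37 C, 5% CO2; five-point qHTS. ATPlite luminescence readout of cell ATP.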

Es-2 = conditions: Gynecologic cancer cell panel viability, ATPlite luminescence, 48 h; series mostly up to 57.5 µM
Method in brief: as §1

HeLa = conditions: Gynecologic cancer cell panel viability, ATPlite luminescence, 48 h; series mostly up to 57.5 µM
Method in brief: as §1

Hek293T = conditions: Gynecologic cancer cell panel viability, ATPlite luminescence, 48 h, control line for the selectivity index; series mostly up to 57.5 µM
Method in brief: as §1

JEG-3 = conditions: Gynecologic cancer cell panel viability, ATPlite luminescence, 48 h; series mostly up to 57.5 µM
Method in brief: as §1

OV90 = conditions: Gynecologic cancer cell panel viability, ATPlite luminescence, 48 h; series mostly up to 57.5 µM
Method in brief: as §1

PA-1 = conditions: Gynecologic cancer cell panel viability, ATPlite luminescence, 48 h; series mostly up to 57.5 µM
Method in brief: as §1

SKOV3 = conditions: Gynecologic cancer cell panel viability, ATPlite luminescence, 48 h; series mostly up to 57.5 µM
Method in brief: as §1

Tov-21-G = conditions: Gynecologic cancer cell panel viability, ATPlite luminescence, 48 h; series mostly up to 57.5 µM
Method in brief: as §1
Potency means the concentration at half of the fitted maximal effect.

SMILES: Cc1cnc(C(=O)NCCc2ccc(S(=O)(=O)NC(=O)NC3CCCCC3)cc2)cn1
- Potency (CASKI): inactive
- Potency (Es-2): inactive
- Potency (HeLa): inactive
- Potency (Hek293T): inactive
- Potency (JEG-3): inactive
- Potency (OV90): inactive
- Potency (PA-1): inactive
- Potency (SKOV3): inactive
- Potency (Tov-21-G): inactive

SMILES: C[C@](N)(Cc1ccc(O)c(O)c1)C(=O)O
- Potency (CASKI): inactive
- Potency (Es-2): inactive
- Potency (HeLa): inactive
- Potency (Hek293T): inactive
- Potency (OV90): inactive
- Potency (PA-1): inactive
- Potency (SKOV3): inactive
- Potency (Tov-21-G): inactive

SMILES: Nc1c2c(nc3ccccc13)CCCC2
- Potency (CASKI): inactive
- Potency (Es-2): inactive
- Potency (HeLa): inactive
- Potency (Hek293T): inactive
- Potency (JEG-3): inactive
- Potency (OV90): inactive
- Potency (PA-1): inactive
- Potency (Tov-21-G): inactive

SMILES: CN1CCN(CCCN2c3ccccc3Sc3ccc(Cl)cc32)CC1
- Potency (CASKI): inactive
- Potency (Es-2): inactive
- Potency (HeLa): inactive
- Potency (Hek293T): inactive
- Potency (JEG-3): inactive
- Potency (SKOV3): inactive
- Potency (Tov-21-G): inactive

SMILES: O=c1c(O)c(-c2ccc(O)c(O)c2)oc2cc(O)cc(O)c12
- Potency (CASKI): inactive
- Potency (Es-2): inactive
- Potency (HeLa): 15.8 µM (active)
- Potency (Hek293T): inactive
- Potency (JEG-3): inactive
- Potency (SKOV3): inactive
- Potency (Tov-21-G): inactive

SMILES: COc1ccc2c(c1)c(CC(=O)O)c(C)n2C(=O)c1ccc(Cl)cc1
- Potency (CASKI): inactive
- Potency (Es-2): inactive
- Potency (HeLa): inactive
- Potency (Hek293T): inactive
- Potency (JEG-3): inactive
- Potency (PA-1): inactive
- Potency (SKOV3): inactive
- Potency (Tov-21-G): inactive

SMILES: CCCNCC(O)COc1ccccc1C(=O)CCc1ccccc1 (stereo not drawn)
- Potency (CASKI): inactive
- Potency (Es-2): inactive
- Potency (HeLa): inactive
- Potency (Hek293T): inactive
- Potency (JEG-3): inactive
- Potency (PA-1): inactive
- Potency (Tov-21-G): inactive

SMILES: CCN1CCCC1CNC(=O)c1cc(S(=O)(=O)CC)c(N)cc1OC (stereo not drawn)
- Potency (CASKI): inactive
- Potency (Es-2): inactive
- Potency (HeLa): inactive
- Potency (Hek293T): inactive
- Potency (JEG-3): inactive
- Potency (OV90): inactive
- Potency (PA-1): inactive
- Potency (Tov-21-G): inactive

SMILES: CN(C)c1nc(N(C)C)nc(N(C)C)n1
- Potency (CASKI): inactive
- Potency (Es-2): inactive
- Potency (HeLa): inactive
- Potency (Hek293T): inactive
- Potency (JEG-3): inactive
- Potency (OV90): inactive
- Potency (PA-1): inactive
- Potency (Tov-21-G): inactive

SMILES: OCCN(CCO)c1nc(N2CCCCC2)c2nc(N(CCO)CCO)nc(N3CCCCC3)c2n1
- Potency (CASKI): inactive
- Potency (Es-2): inactive
- Potency (Hek293T): inactive
- Potency (JEG-3): inactive
- Potency (PA-1): inactive
- Potency (SKOV3): inactive
- Potency (Tov-21-G): inactive

SMILES: CN(C)CCC=C1c2ccccc2C=Cc2ccccc21
- Potency (CASKI): inactive
- Potency (HeLa): inactive
- Potency (Hek293T): inactive
- Potency (JEG-3): inactive
- Potency (PA-1): inactive
- Potency (Tov-21-G): inactive

SMILES: COc1cc2nc(N3CCN(C(=O)c4ccco4)CC3)nc(N)c2cc1OC
- Potency (CASKI): inactive
- Potency (HeLa): inactive

SMILES: CC(CCc1ccc(O)cc1)NCCc1ccc(O)c(O)c1 (stereo not drawn)
- Potency (CASKI): inactive
- Potency (Es-2): inactive
- Potency (HeLa): inactive
- Potency (Hek293T): inactive
- Potency (JEG-3): inactive
- Potency (OV90): inactive
- Potency (Tov-21-G): inactive

SMILES: CC1(CN2CCC(n3c(=O)[nH]c4ccccc43)CC2)OCc2ccccc2-n2cccc21 (stereo not drawn)
- Potency (CASKI): inactive
- Potency (Es-2): inactive
- Potency (HeLa): inactive
- Potency (Hek293T): inactive
- Potency (JEG-3): inactive
- Potency (PA-1): inactive
- Potency (SKOV3): inactive
- Potency (Tov-21-G): inactive

SMILES: O=C(Nc1ccc([N+](=O)[O-])cc1Cl)c1cc(Cl)ccc1O
- Potency (CASKI): 6.31 µM (active)
- Potency (Es-2): 2.51 µM (active)
- Potency (HeLa): 1.26 µM (active)
- Potency (Hek293T): 1.78 µM (active)
- Potency (JEG-3): 2.82 µM (active)
- Potency (OV90): inactive
- Potency (PA-1): 2 µM (active)
- Potency (SKOV3): 3.98 µM (active)
- Potency (Tov-21-G): 3.55 µM (active)

SMILES: CC(C(=O)O)c1cccc(C(=O)c2ccccc2)c1 (stereo not drawn)
- Potency (CASKI): inactive
- Potency (Es-2): inactive
- Potency (HeLa): inactive
- Potency (Hek293T): inactive
- Potency (JEG-3): inactive
- Potency (OV90): inactive
- Potency (PA-1): inactive
- Potency (Tov-21-G): inactive

SMILES: O=C1Cc2cc(CCN3CCN(c4nsc5ccccc45)CC3)c(Cl)cc2N1
- Potency (CASKI): inactive
- Potency (Es-2): inactive
- Potency (HeLa): inactive
- Potency (Hek293T): inactive
- Potency (JEG-3): inactive
- Potency (OV90): inactive
- Potency (PA-1): inactive
- Potency (SKOV3): inactive
- Potency (Tov-21-G): inactive

SMILES: Fc1ccc([C@@H]2CCNC[C@H]2COc2ccc3c(c2)OCO3)cc1
- Potency (CASKI): inactive
- Potency (HeLa): inactive
- Potency (Hek293T): inactive
- Potency (JEG-3): inactive
- Potency (PA-1): inactive
- Potency (Tov-21-G): inactive

SMILES: Nc1nnc(-c2cccc(Cl)c2Cl)c(N)n1
- Potency (CASKI): inactive
- Potency (Es-2): inactive
- Potency (HeLa): inactive
- Potency (Hek293T): inactive
- Potency (JEG-3): inactive
- Potency (OV90): inactive
- Potency (PA-1): inactive
- Potency (SKOV3): inactive
- Potency (Tov-21-G): inactive

SMILES: OCCN1CCN(CCCN2c3ccccc3Sc3ccc(C(F)(F)F)cc32)CC1
- Potency (Es-2): inactive
- Potency (HeLa): inactive
- Potency (JEG-3): inactive
- Potency (PA-1): inactive
- Potency (SKOV3): inactive
- Potency (Tov-21-G): inactive

SMILES: Cc1cc(C(C)(C)C)cc(C)c1CC1=NCCN1
- Potency (CASKI): inactive
- Potency (JEG-3): inactive
- Potency (Tov-21-G): inactive

SMILES: NC(CO)C(=O)NNCc1ccc(O)c(O)c1O (stereo not drawn)
- Potency (CASKI): inactive
- Potency (Es-2): inactive
- Potency (HeLa): inactive
- Potency (Hek293T): inactive
- Potency (JEG-3): inactive
- Potency (OV90): inactive
- Potency (Tov-21-G): inactive

SMILES: CN(Cc1cnc2nc(N)nc(N)c2n1)c1ccc(C(=O)N[C@@H](CCC(=O)O)C(=O)O)cc1
- Potency (HeLa): 0.199 µM (active)
- Potency (Hek293T): 0.158 µM (active)
- Potency (JEG-3): 0.316 µM (active)
- Potency (SKOV3): inactive
- Potency (Tov-21-G): 0.1 µM (active)

SMILES: CN(C)CCCN1c2ccccc2CCc2ccc(Cl)cc21
- Potency (HeLa): inactive
- Potency (JEG-3): inactive
- Potency (PA-1): inactive
- Potency (Tov-21-G): inactive

SMILES: CN1CCN(C2=Nc3cc(Cl)ccc3Nc3ccccc32)CC1
- Potency (CASKI): inactive
- Potency (Es-2): inactive
- Potency (HeLa): inactive
- Potency (Hek293T): inactive
- Potency (JEG-3): inactive
- Potency (SKOV3): 31.6 µM (active)
- Potency (Tov-21-G): inactive

SMILES: COc1ccccc1OCCNCC(O)COc1cccc2[nH]c3ccccc3c12 (stereo not drawn)
- Potency (Es-2): inactive
- Potency (HeLa): inactive
- Potency (PA-1): inactive
- Potency (SKOV3): inactive
- Potency (Tov-21-G): inactive

SMILES: Clc1ccccc1C(c1ccccc1)(c1ccccc1)n1ccnc1
- Potency (CASKI): inactive
- Potency (Es-2): inactive
- Potency (HeLa): inactive
- Potency (JEG-3): inactive
- Potency (SKOV3): inactive
- Potency (Tov-21-G): inactive

SMILES: CNCCCC12CCC(c3ccccc31)c1ccccc12
- Potency (HeLa): inactive
- Potency (Hek293T): inactive
- Potency (JEG-3): inactive
- Potency (OV90): 17.8 µM (active)
- Potency (SKOV3): 11.2 µM (active)
- Potency (Tov-21-G): inactive

SMILES: CN1CCC(=C2c3ccccc3C=Cc3ccccc32)CC1
- Potency (CASKI): inactive
- Potency (Es-2): inactive
- Potency (HeLa): inactive
- Potency (JEG-3): inactive
- Potency (PA-1): inactive
- Potency (SKOV3): inactive
- Potency (Tov-21-G): inactive

SMILES: CN1CCN2c3ccccc3Cc3ccccc3C2C1 (stereo not drawn)
- Potency (Es-2): inactive
- Potency (HeLa): inactive
- Potency (JEG-3): inactive

SMILES: CC(C)Cc1ccc(C(C)C(=O)O)cc1 (stereo not drawn)
- Potency (CASKI): inactive
- Potency (Es-2): inactive
- Potency (HeLa): inactive
- Potency (Hek293T): inactive
- Potency (JEG-3): inactive
- Potency (OV90): inactive
- Potency (PA-1): inactive
- Potency (Tov-21-G): inactive
